Experimental findings from PubChem BioAssay (NCATS) are described below.

Inconclusive results are not listed. Active and inactive are the calls of the source. The call rests on the fitted dose curve; in most records, active means well fitted curve in the direction sought with a large enough effect; inconclusive means small, poorly fitted or top-dose-only effect, or another doubt; inactive means no such curve, though single readings can be large; an effect the other way counts as inactive or inconclusive.
Further: nearly all actives have a fitted effect of over 35% in size.
Potency means the concentration at half of the fitted maximal effect.

The first assay is described as follows: Quantitative High-Throughput drug screen in 47 multiple myeloma cell lines against the NCATS MIPE library collection: KHM11_PLB cell viability assay (AID 1918962). Conditions: KHM11 myeloma cell viability, CellTiter-Glo ATP luminescence, 48 h; series mostly up to 45.8 µM. The method in brief:
(§1)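 Myeloma cell lines, 500 cells per well, exposed to MIPE 4.0 library compounds for 48 h at 37C, 5% CO2. Viability from ATP by CellTiter-Glo luminescence; normalised to DMSO (100%) and media-only (0%) wells.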
For orientation: Cellular ATP, detected with luciferase, serves as a proxy for viable cell number.
With `Cc1ccc(C(N)=O)cc1Nc1nccc(-c2cn(C(C)C)c3cnccc23)n1`, the Potency was 3.32 µM (active). Same read-out and setting: to `N#CCNC(=O)c1ccc(-c2ccnc(Nc3ccc(N4CCOCC4)cc3)n2)cc1` belongs 4.69 µM (active); to `C#Cc1cccc(Nc2ncnc3cc(OC)c(OCCCCCCC(=O)NO)cc23)c1`, 0.372 µM (active). Turning to `CN(c1ncccc1CNc1nc(Nc2ccc3c(c2)CC(=O)N3)ncc1C(F)(F)F)S(C)(=O)=O`, the Potency was 2.96 µM (active).

For the compound `COC(=O)C[C@](O)(CCCC(C)(C)O)C(=O)O[C@@H]1C(OC)=C[C@]23CCCN2CCc2cc4c(cc2[C@H]13)OCO4`, the Potency entry was “inactive”.

Consider `Cc1ccc(NC(=O)C2(c3ccc4c(c3)OC(F)(F)O4)CC2)nc1-c1cccc(C(=O)O)c1`, for which the Potency was 0.0662 µM (active). Same read-out and setting: the value for `Fc1cc(-c2cccc3ncc(-c4cnn(C5CCNCC5)c4)nc23)cc(F)c1CN1CCOCC1` was 6.62 µM (active); that for `CCCn1c(=O)c2[nH]c(-c3cnn(Cc4cccc(C(F)(F)F)c4)c3)nc2n(CC)c1=O` was “inactive”. As to `O=C(CCCCCCNC(=O)c1cnc(N(c2ccccc2)c2ccccc2)nc1)NO`, the Potency was 10.5 µM (active). Turning to `O=C(CCCCCCC(=O)Nc1ccc([C@H]2O[C@@H](CSc3nc(-c4ccccc4)c(-c4ccccc4)o3)C[C@@H](c3ccc(CO)cc3)O2)cc1)NO`, the Potency was 14.8 µM (active). `COc1ccc(OC)c(-c2nnc3ccc(-c4ccc(OC)c(O[C@@H]5CCOC5)c4)nn23)c1`: the Potency is 7.43 µM (active). For `C[C@@H](Oc1cc(-c2cnn(C3CCNCC3)c2)cnc1N)c1c(Cl)ccc(F)c1Cl`, the Potency was 3.72 µM (active).

As to `CCN1CCN(CC(=O)Nc2ccc(-c3cccc4c(=O)cc(N5CCOCC5)oc34)c3sc4ccccc4c23)CC1`, the Potency is 0.0526 µM (active). On to `OCc1ccc(-c2ccc(-c3ccc(CO)s3)o2)s1`, for which the Potency was 6.62 µM (active). For `O=C(Nc1cn[nH]c1-c1nc2ccc(CN3CCOCC3)cc2[nH]1)NC1CC1`, the Potency was 1.48 µM (active).

Turning to `CC(C)c1ccc(Cn2ccc3c4c(N)nc(NC5CC5)nc4ccc32)cc1`, the Potency is 14.8 µM (active). For the compound `Cc1cn(-c2cc(NC(=O)c3ccc(C)c(Nc4nccc(-c5cccnc5)n4)c3)cc(C(F)(F)F)c2)cn1`, the Potency entry is “inactive”.

Turning to `COc1cc2c(cc1-c1c(C)noc1C)ncc1[nH]c(=O)n([C@H](C)c3ccccn3)c12`, the Potency was 2.96 µM (active). Regarding `OCCCNc1cc(-c2ccnc(Nc3cccc(Cl)c3)n2)ccn1`, the Potency is 0.0187 µM (active). For the compound `NC(=O)Nc1cc(-c2cccc(F)c2)sc1C(=O)N[C@H]1CCCNC1`, the Potency was 0.0743 µM (active). Consider `Nc1nccc(Oc2ccc(NC(=O)c3c[nH]cc(-c4ccc(F)cc4)c3=O)cc2F)c1Cl`, for which the Potency was 18.7 µM (active). For `COC(=O)C1=C(C)NC(C)=C(C(=O)OCCN2CCN(C(c3ccccc3)c3ccccc3)CC2)C1c1cccc([N+](=O)[O-])c1` (stereo not drawn), the Potency entry is “inactive”. For the compound `O=C(Cc1ccc(-c2ccc(OCCN3CCOCC3)cc2)cn1)NCc1ccccc1`, the Potency was 0.469 µM (active).

A further assay is described as follows: Quantitative High-Throughput drug screen in 47 multiple myeloma cell lines against the NCATS MIPE library collection: JIM3_ECACC cell viability assay (AID 1918963). Conditions: JIM3 myeloma viability, CellTiter-Glo ATP, 48 h; series mostly up to 45.8 µM. The method in brief:
as §1
Regarding `Cc1ccc(C(N)=O)cc1Nc1nccc(-c2cn(C(C)C)c3cnccc23)n1`, the Potency was 5.26 µM (active). Take `N#CCNC(=O)c1ccc(-c2ccnc(Nc3ccc(N4CCOCC4)cc3)n2)cc1`: the Potency is 13.2 µM (active).

In the case of `c1ccc2c(CCNc3ccc(Nc4ccncc4)cc3)c[nH]c2c1`, the Potency is 16.6 µM (active). Consider `C#Cc1cccc(Nc2ncnc3cc(OC)c(OCCCCCCC(=O)NO)cc23)c1`, for which the Potency was 2.35 µM (active). The same measure, in the same setting: the value for `C[C@@H](Oc1cc(-n2cnc3ccc(CN4CCN(C)CC4)cc32)sc1C(N)=O)c1ccccc1C(F)(F)F` was 0.0372 µM (active). For `CN(c1ncccc1CNc1nc(Nc2ccc3c(c2)CC(=O)N3)ncc1C(F)(F)F)S(C)(=O)=O`, the Potency was 5.9 µM (active). The same measure, in the same setting: the value for `COc1cccc(Nc2c(C(N)=O)cnc3c(C)cc(S(=O)(=O)c4cccc(C(=O)N(C)C)c4)cc23)c1` was “inactive”. As for `O=C1CCC[C@@H]2[C@H]3CCC[N+]4([O-])CCC[C@@H](CN12)[C@@H]34` (stereo partly drawn), the Potency entry was “inactive”. As to `COC(=O)C[C@](O)(CCCC(C)(C)O)C(=O)O[C@@H]1C(OC)=C[C@]23CCCN2CCc2cc4c(cc2[C@H]13)OCO4`, the Potency entry was “inactive”.

For the compound `CCN(CC)CCCCNc1ncc2cc(-c3cc(OC)cc(OC)c3)c(NC(=O)NC(C)(C)C)nc2n1`, the Potency is 23.5 µM (active). Consider `Cc1ccc(NC(=O)C2(c3ccc4c(c3)OC(F)(F)O4)CC2)nc1-c1cccc(C(=O)O)c1`, for which the Potency is 0.118 µM (active). On to `CCCCN1CCC(CNC(=O)c2c3n(c4ccccc24)CCCO3)CC1`, for which the Potency was 18.7 µM (active). In the case of `Fc1cc(-c2cccc3ncc(-c4cnn(C5CCNCC5)c4)nc23)cc(F)c1CN1CCOCC1`, the Potency was 16.6 µM (active). The same measure, in the same setting: to `CCCn1c(=O)c2[nH]c(-c3cnn(Cc4cccc(C(F)(F)F)c4)c3)nc2n(CC)c1=O` belongs “inactive”. The same measure, in the same setting: the value for `COc1ccc(-n2nc(C(N)=O)c3c2C(=O)N(c2ccc(N4CCCCC4=O)cc2)CC3)cc1` was “inactive”; that for `O=C(CCCCCCNC(=O)c1cnc(N(c2ccccc2)c2ccccc2)nc1)NO` was 16.6 µM (active); that for `O=C(CCCCCCC(=O)Nc1ccc([C@H]2O[C@@H](CSc3nc(-c4ccccc4)c(-c4ccccc4)o3)C[C@@H](c3ccc(CO)cc3)O2)cc1)NO` was 23.5 µM (active). Consider `COc1ccc(OC)c(-c2nnc3ccc(-c4ccc(OC)c(O[C@@H]5CCOC5)c4)nn23)c1`, for which the Potency was 8.33 µM (active). With `COc1cc(C(C)C)c2c(c1)S(=O)(=O)N(COc1cc(=O)n3cccc(OCCN4CCCCC4)c3n1)C2=O`, the Potency was 18.7 µM (active). As to `C[C@@H](Oc1cc(-c2cnn(C3CCNCC3)c2)cnc1N)c1c(Cl)ccc(F)c1Cl`, the Potency is 8.33 µM (active). As to `CCN1CCN(CC(=O)Nc2ccc(-c3cccc4c(=O)cc(N5CCOCC5)oc34)c3sc4ccccc4c23)CC1`, the Potency was 1.18 µM (active). Consider `OCc1ccc(-c2ccc(-c3ccc(CO)s3)o2)s1`, for which the Potency is 16.6 µM (active). Still for that read-out and setting: to `O=C(c1ccc(Nc2nccc(-c3cc4ccccc4s3)n2)cc1)N1CCC(N2CCCC2)CC1` belongs 3.72 µM (active); to `O=C(Nc1cn[nH]c1-c1nc2ccc(CN3CCOCC3)cc2[nH]1)NC1CC1`, 1.18 µM (active); to `CC(C)c1ccc(Cn2ccc3c4c(N)nc(NC5CC5)nc4ccc32)cc1`, 0.148 µM (active).

Regarding `Cc1cn(-c2cc(NC(=O)c3ccc(C)c(Nc4nccc(-c5cccnc5)n4)c3)cc(C(F)(F)F)c2)cn1`, the Potency result was “inactive”. As for `COc1cc2c(cc1-c1c(C)noc1C)ncc1[nH]c(=O)n([C@H](C)c3ccccn3)c12`, the Potency was 18.7 µM (active). Still for that read-out and setting: the value for `OCCCNc1cc(-c2ccnc(Nc3cccc(Cl)c3)n2)ccn1` was 0.0526 µM (active); that for `CC(C)(C)OC(=O)Nc1ccc(-c2cc(C(=O)NCCCCCCC(=O)NO)no2)cc1` was 3.72 µM (active).

`C[C@H]1C[C@@H]2[C@@H]([C@@H](O)C[C@@]3(C)[C@H]2CC[C@]3(O)C(=O)CO)[C@@]2(C)C=CC(=O)C=C12`: the Potency result is “inactive”. Turning to `NC(=O)Nc1cc(-c2cccc(F)c2)sc1C(=O)N[C@H]1CCCNC1`, the Potency was 0.469 µM (active).

Take `Nc1nccc(Oc2ccc(NC(=O)c3c[nH]cc(-c4ccc(F)cc4)c3=O)cc2F)c1Cl`: the Potency is 26.4 µM (active). In the case of `COc1cc2c(Oc3ccc(NC(=O)C4(C(=O)Nc5ccc(F)cc5)CC4)cc3F)ccnc2cc1OCCCN1CCOCC1`, the Potency is 11.8 µM (active). Same read-out and setting: to `COC(=O)C1=C(C)NC(C)=C(C(=O)OCCN2CCN(C(c3ccccc3)c3ccccc3)CC2)C1c1cccc([N+](=O)[O-])c1` (stereo not drawn) belongs “inactive”.

As to `O=C(Cc1ccc(-c2ccc(OCCN3CCOCC3)cc2)cn1)NCc1ccccc1`, the Potency was 0.0166 µM (active).
